Test results from PubChem BioAssay (NCATS).
Where “and” joins values, the source holds several entries; their conditions need not be identical. Equal entries are not always repeated. A number with no mark means an inactive call. Inconclusive results are not listed. Entries that show only a call come without a potency. Calls of active or inactive are those of the source. Unless noted, calls follow the shape of the dose curve; as a rule, active = well fitted curve in the direction sought with a large enough effect; inconclusive = small, poorly fitted or top-dose-only effect, or another doubt; inactive = no such curve, though single readings can be large; an effect the other way counts as inactive or inconclusive.

Assays:
[1] = qHTS assay for small molecule disruptors of the mitochondrial membrane potential - 5 hr assay (AID 651755; calls by dose curve; also: nearly all actives have a fitted effect of over 40% in size; also: potency is read from the fitted curve at half-maximal effect); conditions: JC-1-type ratio dye; series mostly up to 92.2 µM
Procedure, shortened: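 HepG2, 2,000 cells/well, overnight attach; cpd or DMSO 5 hr, 37C/5% CO2; Mito-MPS 30 min 37C; fluor 490/535 + 540/590 nm.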

[2] = target: Tumor necrosis factor (Homo sapiens) (UniProt P01375); test: qHTS assay to identify small molecules that stimulate Tumor Necrosis Factor-alpha (TNF-alpha) secretion (AID 651757; active = well fitted curve in the direction sought with a large enough effect in the signal ratio; the % refers to the signal ratio); conditions: Human cells, HTRF 665/615 ratio; series mostly up to 92.2 µM
Sequence of Tumor necrosis factor (Homo sapiens) (P01375 whole entry, looked up): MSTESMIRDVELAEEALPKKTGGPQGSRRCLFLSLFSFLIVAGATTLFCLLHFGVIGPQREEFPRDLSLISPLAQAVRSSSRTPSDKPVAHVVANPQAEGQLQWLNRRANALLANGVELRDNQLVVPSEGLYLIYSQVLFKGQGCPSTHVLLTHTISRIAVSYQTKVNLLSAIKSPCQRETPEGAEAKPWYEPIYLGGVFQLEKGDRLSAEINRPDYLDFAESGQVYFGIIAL
Procedure, shortened: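 Read-out is HTRF, a TR-FRET sandwich of cryptate- and XL665-labeled anti-TNF-alpha antibodies detecting cytokine secreted by THP-1 cells. Cells had been incubated with test compounds at 37 C for 17 hrs beforehand.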

[3] = qHTS assay for environmental chemicals that activate the Aryl hydrocarbon Receptor (AhR) signaling pathway (AID 651777); conditions: 1A2-DRE human hepatoma cells, luciferase, 24 h; activation: stronger effect = higher value; also: nearly all actives have a fitted effect of over 15% in size; also: potency is read from the fitted curve at half-maximal effect
Procedure, shortened: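 AhR activation is scored as a rise in luciferase from a stable DRE–CYP1A2 promoter construct in human hepatoma cells. Treatment lasts 24 hr at 37 C; detection uses One-Glo after 30 min at room temperature.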

[4] = target: Peroxisome proliferator-activated receptor alpha (Homo sapiens) (UniProt Q07869); test: qHTS assay for small molecule agonists of the peroxisome proliferator-activated receptor alpha (PPARalpha) signaling pathway (AID 651778); conditions: PathHunter PPARalpha complementation, chemiluminescence, 6 h; max response: stronger effect = higher value
Sequence of Peroxisome proliferator-activated receptor alpha (Homo sapiens) (Q07869 whole entry, looked up): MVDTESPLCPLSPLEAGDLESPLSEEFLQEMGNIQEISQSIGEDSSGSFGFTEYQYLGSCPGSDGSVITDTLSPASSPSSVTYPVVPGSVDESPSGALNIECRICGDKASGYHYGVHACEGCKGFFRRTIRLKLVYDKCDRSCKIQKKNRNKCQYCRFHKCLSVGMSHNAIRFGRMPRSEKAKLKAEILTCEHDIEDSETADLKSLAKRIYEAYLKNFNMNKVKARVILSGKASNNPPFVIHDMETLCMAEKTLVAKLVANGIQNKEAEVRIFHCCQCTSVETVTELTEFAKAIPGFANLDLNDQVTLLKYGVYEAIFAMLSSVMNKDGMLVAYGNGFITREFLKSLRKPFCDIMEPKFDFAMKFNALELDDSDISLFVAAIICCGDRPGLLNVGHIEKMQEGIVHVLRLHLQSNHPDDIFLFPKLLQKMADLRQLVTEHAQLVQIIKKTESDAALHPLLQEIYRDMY
Procedure, shortened: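 Chemiluminescence from complemented enzyme reported PPARalpha activation in cells after 6 hr of compound treatment at 37 C. The detection reagent was incubated for 60 min at room temperature, and compounds were scored as agonists.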

[5] = qHTS assay to identify small molecules that stimulate interleukin-8 (IL-8) secretion (AID 651758; active = well fitted activation curve with a large enough effect in the signal ratio; the % refers to the signal ratio); conditions: HTRF ratio (665/615); series mostly up to 92.2 µM
Procedure, shortened: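 Secreted IL-8 measured by TR-FRET sandwich (cryptate and XL665 antibodies) from THP-1 cells exposed to compound overnight (16 hrs, 37 C).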

[6] = target: Nuclear receptor ROR-gamma (Homo sapiens) (UniProt P51449); test: qHTS assay for small molecule antagonists of the retinoid-related orphan receptor gamma (ROR-gamma) signaling pathway (AID 651802); conditions: ROR-gamma antagonist cell reporter assay; series mostly up to 92.2 µM; also: nearly all actives have a fitted effect of over 60% in size; also: potency is read from the fitted curve at half-maximal effect
Sequence of Nuclear receptor ROR-gamma (Homo sapiens) (P51449 whole entry, looked up): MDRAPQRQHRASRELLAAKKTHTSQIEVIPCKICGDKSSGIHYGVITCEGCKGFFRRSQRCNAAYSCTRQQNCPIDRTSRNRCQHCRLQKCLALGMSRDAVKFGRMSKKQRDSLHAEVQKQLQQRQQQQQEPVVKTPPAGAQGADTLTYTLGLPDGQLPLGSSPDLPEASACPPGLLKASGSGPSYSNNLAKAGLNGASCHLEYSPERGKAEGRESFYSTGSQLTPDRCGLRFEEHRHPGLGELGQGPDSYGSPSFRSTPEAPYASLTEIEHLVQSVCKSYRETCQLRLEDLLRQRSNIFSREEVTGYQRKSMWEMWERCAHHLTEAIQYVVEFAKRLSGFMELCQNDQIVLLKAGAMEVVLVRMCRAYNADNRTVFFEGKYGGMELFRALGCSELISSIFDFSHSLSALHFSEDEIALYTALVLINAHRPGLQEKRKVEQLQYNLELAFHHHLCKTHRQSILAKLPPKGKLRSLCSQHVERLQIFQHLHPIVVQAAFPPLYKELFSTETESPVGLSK
Procedure, shortened: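 CHO, TET-inducible ROR + RORE-LUC reporter, 1536-well qHTS. Compound pinned, doxycycline added, 16hr 37C/5% CO2. ONE-Glo, 30 min RT, luminescence; signal drop scored as antagonism.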

[7] = target: Arylsulfatase A (Homo sapiens) (UniProt P15289); test: qHTS screen for enhancers of Arylsulfatase A (ASA1): LOPAC Validation Assay (AID 720538); conditions: ASA enzyme activity, LOPAC qHTS enhancer assay; series mostly up to 57.5 µM
Sequence of Arylsulfatase A (Homo sapiens) (P15289 whole entry, looked up): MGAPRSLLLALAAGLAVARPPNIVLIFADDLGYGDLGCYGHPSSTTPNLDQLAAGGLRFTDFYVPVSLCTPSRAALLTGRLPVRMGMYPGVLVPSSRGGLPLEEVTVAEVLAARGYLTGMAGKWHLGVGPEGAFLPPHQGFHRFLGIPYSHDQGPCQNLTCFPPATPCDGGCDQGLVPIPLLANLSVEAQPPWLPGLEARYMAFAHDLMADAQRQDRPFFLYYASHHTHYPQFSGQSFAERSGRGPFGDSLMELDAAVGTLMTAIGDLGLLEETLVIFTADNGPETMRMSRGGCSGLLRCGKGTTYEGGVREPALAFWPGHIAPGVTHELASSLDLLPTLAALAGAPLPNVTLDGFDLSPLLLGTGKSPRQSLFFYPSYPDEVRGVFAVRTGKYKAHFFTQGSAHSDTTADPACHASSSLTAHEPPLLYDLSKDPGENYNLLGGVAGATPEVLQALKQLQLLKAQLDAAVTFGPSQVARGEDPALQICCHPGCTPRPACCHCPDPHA
Procedure, shortened: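 Read-out: fluorescence at Ex=525/Em=598 nm after 1N NaOH final stop. Patient fibroblasts carrying ASA-I179S had 48h compound exposure, then 14h room-temperature pNCS hydrolysis (0.5mM final) in lysis buffer. Signal increase = enhanced activity.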

[8] = qHTS for compounds that reverse cellular toxicity of Amyloid beta (A-beta) peptide in yeast: LOPAC Validation Assay (AID 720559); conditions: yeast expressing A-beta; series mostly up to 46.1 µM
Procedure, shortened: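 OD600 growth readout after 48 hr at 30 C; A-beta-toxic yeast plus pinned compounds in medium. Normalization: DMSO = negative, equimolar FeCl3 + clioquinol = positive.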

CCCCC(CC)COC(=O)c1ccccc1C(=O)OCC(CC)CCCC (stereo not given)
Potency [1]: inactive
outcome [2]: inactive
activation [3]: -0.0838% and 0.859%
max response [4]: -1.13% and 3.57%

CCCCCCCCCC(CC)c1ccc(S(=O)(=O)O)cc1 (stereo not given)
activation [3]: -1.06%
max response [4]: 1.36%

Nc1ccc([N+](=O)[O-])cc1O
Potency [1]: 37.6 µM (active)

O=C(O)COc1nc(Cl)c(Cl)cc1Cl
activation [3]: 0.732%
max response [4]: -3.53%

O=C(O)COc1ccccc1
outcome [2]: inactive
outcome [5]: inactive
activation [3]: 0.99%
max response [4]: -1.23%

Nc1ccccc1N
Potency [3]: 39.8 µM (active)

OCCCBr
outcome [2]: inactive
activation [3]: 1.3%
max response [4]: -3.35%
Potency [6]: inactive

COCCOCCO
activation [3]: -0.559% and 0.0587%
max response [4]: -0.0911% and 0.363%

CCO/N=C(\CC)C1=C(O)CC(c2c(C)cc(C)cc2C)CC1=O (stereo not given)
activation [3]: -2.09%
max response [4]: -0.461%

O=[N+]([O-])c1cc([N+](=O)[O-])c2ccccc2c1
outcome [2]: inactive
activation [3]: 11.7%
max response [4]: -4.32%
Potency [6]: inactive

CCCN(CCC)c1c([N+](=O)[O-])cc(S(N)(=O)=O)cc1[N+](=O)[O-]
activation [3]: -1.72%
max response [4]: 9.4%

Nc1cccc2c(N)cccc12
Potency [1]: 5.96 µM (active)
Potency [3]: 25.1 µM (active)
Potency [6]: inactive

CC(C)(c1ccc(O)cc1)c1ccc(O)cc1
Potency [1]: 33.5 µM (active)

O=S(=O)(c1ccc(Cl)cc1)c1ccc(Cl)cc1
outcome [2]: inactive
outcome [5]: inactive
activation [3]: -0.947% and -1.11% and 1.55%
max response [4]: 2.6% and -3.68% and -3.44%
Potency [6]: inactive

CN(C)NC(=O)CCC(=O)O
Potency [1]: inactive
outcome [2]: inactive
activation [3]: 0.139% and -1.5%
max response [4]: 0.401% and -4.12%
Potency [6]: inactive

C1CCC(NC2CCCCC2)CC1
outcome [2]: inactive
outcome [5]: inactive
activation [3]: -1.28% and -0.443% and 0.0289%
max response [4]: 0.749% and -0.258% and -1.01%
Potency [6]: inactive

CCCCCCCCc1ccc(O)cc1
outcome [2]: inactive
activation [3]: 1.65% and 1.55%
max response [4]: 18.3% and 5.8%
Potency [6]: inactive

CN(C)[C@@H]1C(=O)C(C(N)=O)=C(O)[C@@]2(O)C(=O)C3=C(O)c4c(O)cccc4[C@@](C)(O)[C@H]3[C@H](O)[C@@H]12
Potency [1]: inactive
outcome [2]: inactive
activation [3]: 0.477% and 1.23% and -3.54%
max response [4]: -3.16% and 0.185% and -4.32%

Nc1ccc(Cl)cc1N
Potency [1]: 13.3 µM (active)
Potency [3]: 50.1 µM (active) and 39.8 µM (active)
max response [4]: -5.6% and -0.828%
Potency [6]: inactive

Nc1ccc([N+](=O)[O-])cc1
outcome [2]: inactive
outcome [5]: inactive
max response [4]: -2.66%
Potency [6]: inactive

Nc1ccc(Cl)cc1
Potency [1]: inactive
outcome [2]: inactive
activation [3]: 0.816%
max response [4]: 8.91%
Potency [6]: inactive

O=C(O)CCCOc1ccc(Cl)cc1Cl
activation [3]: 4.85%
max response [4]: 5.21%

CC(C)(O)C(=O)Nc1ccc([N+](=O)[O-])c(C(F)(F)F)c1
Potency [1]: 26.6 µM (active)
activation [3]: -1.15%
max response [4]: -1.76%

COc1ccc(C(c2ccc(OC)cc2)C(Cl)(Cl)Cl)cc1
Potency [1]: 37.6 µM (active)
outcome [2]: inactive
outcome [5]: inactive
activation [3]: 1.39% and 11.4% and 6.25%
max response [4]: 12.2% and 6.03% and 0.144%
Potency [6]: 26.6 µM (active)

COC(C)(C)CCCC(C)C/C=C/C(C)=C/C(=O)OC(C)C (stereo not given)
Potency [1]: inactive
outcome [2]: inactive
activation [3]: 4.38% and 10.5%
max response [4]: 3.83% and 3.99%
Potency [6]: inactive

c1cc2ccc3cccc4ccc(c1)c2c34
outcome [2]: inactive
outcome [5]: inactive
activation [3]: -0.0456% and 4.28%
max response [4]: -3.14% and -4.98%
Potency [6]: inactive

O=C(O)c1cc(Oc2ccc(C(F)(F)F)cc2Cl)ccc1[N+](=O)[O-]
activation [3]: 2.44%
max response [4]: -3.73%

CO/C=C(/C(=O)OC)c1ccccc1Oc1cc(Oc2ccccc2C#N)ncn1
activation [3]: 1.61%

CC(=O)[O][Hg][c]1ccccc1
Potency [1]: 13.3 µM (active)
activation [3]: -9.33% and -11.2%
max response [4]: -13.3% and -4.57%
Potency [6]: 0.531 µM (active)

O=[N+]([O-])c1c(Cl)c(Cl)cc(Cl)c1Cl
Potency [1]: inactive
outcome [2]: inactive
outcome [5]: inactive
activation [3]: 4.33%
max response [4]: 0.293%
Potency [6]: inactive

Nc1ccc(Sc2ccc(N)cc2)cc1
Potency [1]: inactive
activation [3]: 6.89% and 6.82%
max response [4]: -3.47% and -0.953%
Potency [6]: inactive

C=CC(=O)NCNC(=O)C=C
outcome [2]: inactive
outcome [5]: inactive
activation [3]: 1.7% and 2.02%
max response [4]: -3.68% and -5.17%

CCOCCOC(C)=O
outcome [2]: inactive
activation [3]: -0.221%
max response [4]: 0.307%
Potency [6]: inactive

O=C(O)C(Cl)Cl
outcome [2]: inactive
activation [3]: 3.85% and 0.254%
max response [4]: -0.693% and -4.76%
Potency [6]: inactive

CCOP(=O)(NC(C)C)Oc1ccc(SC)c(C)c1 (stereo not given)
outcome [2]: inactive
outcome [5]: inactive
activation [3]: 4% and 2.89%
max response [4]: 2.22% and -0.0211%
Potency [6]: inactive

CCCCOC(=O)c1ccccc1C(=O)OCc1ccccc1
Potency [1]: inactive
outcome [2]: inactive
outcome [5]: inactive
activation [3]: 12.8% and 3.39%
max response [4]: -3.94% and -0.0123%
Potency [6]: inactive

O=[N+]([O-])c1c2ccccc2cc2ccccc12
Potency [1]: 29.8 µM (active)
outcome [2]: inactive
activation [3]: 10%
max response [4]: 5.89%
Potency [6]: inactive

Cc1cc(O)ccc1Cl
Potency [1]: inactive
outcome [2]: inactive
activation [3]: -0.735%
max response [4]: -2.23%

CCCCCC[C@H]1C(=O)O[C@H](C)[C@H](NC(=O)c2cccc(NC=O)c2O)C(=O)O[C@@H](C)[C@@H]1OC(=O)CC(C)C
activation [3]: -1.12%

CC(C)Oc1cccc(NC(=O)c2ccccc2C(F)(F)F)c1
activation [3]: 11.8%
max response [4]: 3.69%

Brc1ccccc1-c1ccccc1
Potency [6]: inactive

O=C(N[C@H]1CN2CCC1CC2)c1ccc(Cl)cc1
outcome [7]: inactive
outcome [8]: inactive

CC[C@@H](C(N)=O)N1CCCC1=O
outcome [7]: inactive
outcome [8]: inactive

c1ccc(C2(c3ccccc3)CC2C2=NCCN2)cc1 (stereo not given)
outcome [8]: inactive

NCCc1c[nH]c2ccc(O)cc12
outcome [7]: inactive; inhibitor; fitted 4.2562 uM
outcome [8]: inactive

C[N+]1(C)C2CCC1CC(OC(=O)C(CO)c1ccccc1)C2 (stereo not given)
outcome [7]: inactive
outcome [8]: inactive

CNCCc1ccc(O)c(O)c1
outcome [8]: inactive

CCCN1CCO[C@@H]2c3cc(O)ccc3OC[C@H]21
outcome [7]: inactive
outcome [8]: inactive

Cn1cnc(CCN)c1
outcome [7]: inactive
outcome [8]: inactive

NC1CC1c1ccccc1 (stereo not given)
outcome [7]: inactive
outcome [8]: inactive

COc1cc(C(O)CN)ccc1O (stereo not given)
outcome [7]: inactive
outcome [8]: inactive

NCCc1c[nH]c2ccccc12
outcome [8]: inactive

CN1C2CCC1CC(OC(=O)c1cc(Cl)cc(Cl)c1)C2 (stereo not given)
outcome [7]: inactive
outcome [8]: inactive

O=C(Cc1ccc(Cl)c(Cl)c1)N1CCCCC1CN1CCCC1 (stereo not given)
outcome [7]: inactive
outcome [8]: inactive

c1ccc2sc(C3(N4CCCCC4)CCCCC3)cc2c1
outcome [8]: inactive

CCCN1CCC[C@H](c2cccc(O)c2)C1
outcome [8]: inactive

CC(C)Oc1cccnc1N(C)C1CCN(Cc2ccccc2)CC1
outcome [7]: inactive
outcome [8]: inactive

CC[C@@]1(O)C(=O)OCc2c1cc1n(c2=O)Cc2cc3ccccc3nc2-1
outcome [7]: inactive
outcome [8]: inactive

C/C=C(/C)C(=O)O[C@H]1C(C)=C2[C@H]([C@@H]1OC(=O)CCCCCCC)[C@@](C)(OC(C)=O)C[C@H](OC(=O)CCC)[C@@]1(O)[C@H]2OC(=O)[C@@]1(C)O
outcome [7]: inactive
outcome [8]: inactive

C[C@@H]1O[C@H](C[N+](C)(C)C)C[C@H]1O
outcome [8]: inactive

CS(=N)(=O)CC[C@H](N)C(=O)O (stereo not given in full)
outcome [7]: inactive
outcome [8]: inactive

O=C1CCCN1CC#CCN1CCCC1
outcome [7]: inactive
outcome [8]: inactive

NC1CCc2cc(O)c(O)cc2C1 (stereo not given)
outcome [7]: inactive
outcome [8]: inactive

NC(CP(=O)(O)O)C(=O)O (stereo not given)
outcome [7]: inactive
outcome [8]: inactive

NCc1cc(=O)[nH]o1
outcome [8]: inactive

O=C(O)[C@@H]1CCN1
outcome [7]: inactive
outcome [8]: inactive

CCCN(CCC)C1CCc2ccc(O)cc2C1 (stereo not given)
outcome [7]: inactive; inhibitor; fitted 0.0338 uM
outcome [8]: inactive

NC(=O)CN1CC(O)CC1=O (stereo not given)
outcome [7]: inactive
outcome [8]: inactive

CC(=O)NCCc1c[nH]c2ccccc12
outcome [7]: inactive
outcome [8]: inactive

CNCCc1c[nH]c2ccc(O)cc12
outcome [7]: inactive
outcome [8]: inactive

Cc1nccc2c1[nH]c1ccccc12
outcome [7]: inactive
outcome [8]: inactive

CC(C)NC(C)Cc1ccc(I)cc1 (stereo not given)
outcome [7]: inactive; inhibitor; fitted 0.3013 uM
outcome [8]: inactive

CCCN(CCC)[C@@H]1CCc2ccc(O)cc2C1
outcome [7]: inactive
outcome [8]: inactive

Cc1c(C(=O)c2cccc3ccccc23)c2cccc3c2n1[C@H](CN1CCOCC1)CO3
outcome [8]: inactive
